From PMC5540273 (PLoS ONE, 2017)
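Note: KINOMEscan kinase panel screen.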

What follows are molecules tested on WNK4. Details: concentration: 1 μM, replicates: in singlicate; n = 1.
`Fc1cccc(COc2nnc(-c3ccc4c(c3)CCO4)o2)c1` was tested, and the “%Inh” value was 0%. `COc1ccc(CNC(=O)NC2CCN(c3ccnc(Nc4cc(OC)c(OC)c(OC)c4)n3)C2)cc1` (stereo not shown) [GSK1379748] was tested, and the “%Inh” value was 52%. With `O=C(Nc1n[nH]c2nc(-c3nccs3)c(Br)cc12)C1CCCC1` [SB-742609] the “%Inh” value was 0%. With `Cc1csc(-c2nc(Nc3ccncc3)c3ccccc3n2)n1` [GW869640] the “%Inh” value was 13%. In the case of `O=C(Nc1n[nH]c2nc(-c3nccs3)c(Br)cc12)C1CC1` [SB-742251], the “%Inh” value is reported as 51%.

Each molecule was assayed on T1, YANK1. Details: concentration: 1 μM, replicates: in singlicate; n = 1.
T1 construct: gene STK32A
For `Nc1ncnc2[nH]c(-c3ccccc3)nc12` [AH5015], the “%Inh” value was 98%. In the case of `Cc1cc(-c2ccc3c(c2)CC[C@@H](N[C@@H](C)c2ccccc2)C3)cnc1N.Cl` [GW412617], the “%Inh” value is reported as 2%. `Cc1ccc(-c2cc(-c3c[nH]nc3-c3ccccn3)ccn2)cc1` [GW684088] was tested, and the “%Inh” value was 0%. For `O=C(Nc1n[nH]c2cc(-c3cccc(F)c3F)ccc12)C1CC1` [SB-733894], the “%Inh” value was 0%. For `O=C(Nc1ccc2c(c1)OCO2)NC1CCN(c2ccnc(Nc3ccc(F)cc3)n2)C1` (stereo not shown) [GSK1379724], the “%Inh” value was 9%. For `O=c1cc(N2CCOCC2)nc2n(Cc3cccc(Cl)c3Cl)ccn12` [GSK2286295], the “%Inh” value was 16%. `COc1cccc(NC(=O)NC2CCN(c3ccnc(Nc4ccc(F)cc4)n3)C2)c1` (stereo not shown) [GSK1379721] was tested, and the “%Inh” value was 0%. `CN(C)CCN(C)C(=O)c1cc(-c2ccncc2)c(-c2ccc(Cl)c(O)c2)o1.Cl.Cl` [SB-710397] was tested, and the “%Inh” value was 49%. For `CC(C)(C)c1ccc(C(=O)Nc2cn3cc(Cl)ccc3n2)cc1`, the “%Inh” value was 0%. With `COc1cc2nccc(Nc3ccc(NC(=O)c4ccc(C)cc4)c(O)c3)c2cc1OC.Cl` [GW440132] the “%Inh” value was 11%. With `O=C1NC(=O)C(N2CCc3ccccc32)=C1c1ccccc1Cl` [SB-373598] the “%Inh” value was 13%. With `COc1cc2ncn(-c3cc(OCC4CCCO4)c(C(N)=O)s3)c2cc1OC` (stereo not shown) [GSK204607] the “%Inh” value was 9%. For `COc1cc(Nc2nccc(N3CCC(NC(=O)Nc4cc(C)ccc4C)C3)n2)cc(OC)c1OC` (stereo not shown) [GSK1379762], the “%Inh” value was 8%. In the case of `Cl.NC(=O)c1cccc(Nc2nccc(Nc3ccc(Oc4cccc(Cl)c4)c(Cl)c3)n2)c1` [GW659008], the “%Inh” value is reported as 3%. In the case of `COc1ccccc1CNC(=O)c1cc(C(=O)c2ccccc2C)c[nH]1` [GSK364507], the “%Inh” value is reported as 10%. With `COc1cc2ncnc(Nc3ccc4nc(-c5ccccc5)[nH]c4c3)c2cc1OC.Cl` [GW282450] the “%Inh” value was 2%. With `NC(=O)c1nnc2ccccc2c1N` the “%Inh” value was 23%. `CN1C(=O)C(Nc2ccc(Cl)c(C(=O)O)c2)=C(c2ccc(Cl)cc2)C1=O` [SB-404290] was tested, and the “%Inh” value was 0%. `Cc1cccc(-c2cc(Nc3ccncc3)c3ccccc3n2)n1` [GSK223675] was tested, and the “%Inh” value was 2%. For `Cc1ccc(NC(=O)Nc2cc(C(C)(C)C)nn2-c2ccccc2)cc1` [GSK1014915], the “%Inh” value was 13%. For `Cn1ccc2ncnc(Oc3ccc(Nc4nc5ccccc5[nH]4)cc3)c21`, the “%Inh” value was 0%. `CCn1c(-c2cccnc2O)nc2cnccc21` [SB-736715] was tested, and the “%Inh” value was 0%. For `COc1ccc(C2=C(Nc3cccc(C(=O)O)c3)C(=O)NC2=O)cc1` [SB-390765], the “%Inh” value was 0%. `Fc1cc(Cl)ccc1Nc1ccnc2cc(I)ccc12` [GW551191] was tested, and the “%Inh” value was 16%. With `CS(=O)(=O)c1ccc(-c2c(-c3ncn[nH]3)sc(N3CCOCC3)c2C#N)cc1` the “%Inh” value was 27%. In the case of `Cn1ccc2ncnc(Oc3ccc(NC(=O)Nc4ccccc4)cc3)c21`, the “%Inh” value is reported as 17%. `Cc1cccc(-c2nc(Nc3ccc4[nH]ncc4c3)c3ccccc3n2)n1` [GW857175] was tested, and the “%Inh” value was 17%. In the case of `CC1=C(C(=O)Nc2cc3cn[nH]c3cc2F)C(c2ccc(C(F)(F)F)cc2)CC(=O)N1` (stereo not shown) [GSK429286], the “%Inh” value is reported as 8%. For `Cc1cccc(-c2nc(C)cc(Nc3ccncc3)n2)n1` [GSK257997], the “%Inh” value was 10%. For `Fc1cccc(COc2nnc(-c3ccc4c(c3)CCO4)o2)c1`, the “%Inh” value was 0%. With `COc1ccc(CNC(=O)NC2CCN(c3ccnc(Nc4cc(OC)c(OC)c(OC)c4)n3)C2)cc1` (stereo not shown) [GSK1379748] the “%Inh” value was 0%. In the case of `O=C(Nc1n[nH]c2nc(-c3nccs3)c(Br)cc12)C1CCCC1` [SB-742609], the “%Inh” value is reported as 4%. For `Cc1csc(-c2nc(Nc3ccncc3)c3ccccc3n2)n1` [GW869640], the “%Inh” value was 2%. In the case of `O=C(Nc1n[nH]c2nc(-c3nccs3)c(Br)cc12)C1CC1` [SB-742251], the “%Inh” value is reported as 6%.

The molecules below were run on T2, YANK2. Details: concentration: 1 μM, replicates: in singlicate; n = 1.
T2 construct: gene STK32B
With `Nc1ncnc2[nH]c(-c3ccccc3)nc12` [AH5015] the “%Inh” value was 4%. `Cc1cc(-c2ccc3c(c2)CC[C@@H](N[C@@H](C)c2ccccc2)C3)cnc1N.Cl` [GW412617] was tested, and the “%Inh” value was 4%. `Cc1ccc(-c2cc(-c3c[nH]nc3-c3ccccn3)ccn2)cc1` [GW684088] was tested, and the “%Inh” value was 0%. In the case of `O=C(Nc1n[nH]c2cc(-c3cccc(F)c3F)ccc12)C1CC1` [SB-733894], the “%Inh” value is reported as 0%. In the case of `O=C(Nc1ccc2c(c1)OCO2)NC1CCN(c2ccnc(Nc3ccc(F)cc3)n2)C1` (stereo not shown) [GSK1379724], the “%Inh” value is reported as 0%. In the case of `O=c1cc(N2CCOCC2)nc2n(Cc3cccc(Cl)c3Cl)ccn12` [GSK2286295], the “%Inh” value is reported as 2%. In the case of `COc1cccc(NC(=O)NC2CCN(c3ccnc(Nc4ccc(F)cc4)n3)C2)c1` (stereo not shown) [GSK1379721], the “%Inh” value is reported as 0%. For `CN(C)CCN(C)C(=O)c1cc(-c2ccncc2)c(-c2ccc(Cl)c(O)c2)o1.Cl.Cl` [SB-710397], the “%Inh” value was 71%. `CC(C)(C)c1ccc(C(=O)Nc2cn3cc(Cl)ccc3n2)cc1` was tested, and the “%Inh” value was 0%. In the case of `COc1cc2nccc(Nc3ccc(NC(=O)c4ccc(C)cc4)c(O)c3)c2cc1OC.Cl` [GW440132], the “%Inh” value is reported as 0%. In the case of `O=C1NC(=O)C(N2CCc3ccccc32)=C1c1ccccc1Cl` [SB-373598], the “%Inh” value is reported as 16%. In the case of `COc1cc2ncn(-c3cc(OCC4CCCO4)c(C(N)=O)s3)c2cc1OC` (stereo not shown) [GSK204607], the “%Inh” value is reported as 0%. In the case of `COc1cc(Nc2nccc(N3CCC(NC(=O)Nc4cc(C)ccc4C)C3)n2)cc(OC)c1OC` (stereo not shown) [GSK1379762], the “%Inh” value is reported as 0%. In the case of `Cl.NC(=O)c1cccc(Nc2nccc(Nc3ccc(Oc4cccc(Cl)c4)c(Cl)c3)n2)c1` [GW659008], the “%Inh” value is reported as 2%. `COc1ccccc1CNC(=O)c1cc(C(=O)c2ccccc2C)c[nH]1` [GSK364507] was tested, and the “%Inh” value was 0%. `COc1cc2ncnc(Nc3ccc4nc(-c5ccccc5)[nH]c4c3)c2cc1OC.Cl` [GW282450] was tested, and the “%Inh” value was 0%. With `NC(=O)c1nnc2ccccc2c1N` the “%Inh” value was 0%. `CN1C(=O)C(Nc2ccc(Cl)c(C(=O)O)c2)=C(c2ccc(Cl)cc2)C1=O` [SB-404290] was tested, and the “%Inh” value was 0%. With `Cc1cccc(-c2cc(Nc3ccncc3)c3ccccc3n2)n1` [GSK223675] the “%Inh” value was 0%. In the case of `Cc1ccc(NC(=O)Nc2cc(C(C)(C)C)nn2-c2ccccc2)cc1` [GSK1014915], the “%Inh” value is reported as 5%. With `Cn1ccc2ncnc(Oc3ccc(Nc4nc5ccccc5[nH]4)cc3)c21` the “%Inh” value was 0%. In the case of `CCn1c(-c2cccnc2O)nc2cnccc21` [SB-736715], the “%Inh” value is reported as 0%. With `COc1ccc(C2=C(Nc3cccc(C(=O)O)c3)C(=O)NC2=O)cc1` [SB-390765] the “%Inh” value was 0%. In the case of `Fc1cc(Cl)ccc1Nc1ccnc2cc(I)ccc12` [GW551191], the “%Inh” value is reported as 11%. For `CS(=O)(=O)c1ccc(-c2c(-c3ncn[nH]3)sc(N3CCOCC3)c2C#N)cc1`, the “%Inh” value was 0%. For `Cn1ccc2ncnc(Oc3ccc(NC(=O)Nc4ccccc4)cc3)c21`, the “%Inh” value was 0%. For `Cc1cccc(-c2nc(Nc3ccc4[nH]ncc4c3)c3ccccc3n2)n1` [GW857175], the “%Inh” value was 0%. In the case of `CC1=C(C(=O)Nc2cc3cn[nH]c3cc2F)C(c2ccc(C(F)(F)F)cc2)CC(=O)N1` (stereo not shown) [GSK429286], the “%Inh” value is reported as 0%. In the case of `Cc1cccc(-c2nc(C)cc(Nc3ccncc3)n2)n1` [GSK257997], the “%Inh” value is reported as 0%. `Fc1cccc(COc2nnc(-c3ccc4c(c3)CCO4)o2)c1` was tested, and the “%Inh” value was 0%. With `COc1ccc(CNC(=O)NC2CCN(c3ccnc(Nc4cc(OC)c(OC)c(OC)c4)n3)C2)cc1` (stereo not shown) [GSK1379748] the “%Inh” value was 0%. `O=C(Nc1n[nH]c2nc(-c3nccs3)c(Br)cc12)C1CCCC1` [SB-742609] was tested, and the “%Inh” value was 0%. In the case of `Cc1csc(-c2nc(Nc3ccncc3)c3ccccc3n2)n1` [GW869640], the “%Inh” value is reported as 3%. `O=C(Nc1n[nH]c2nc(-c3nccs3)c(Br)cc12)C1CC1` [SB-742251] was tested, and the “%Inh” value was 0%.
